Drawing on PubChem BioAssay (EPA / NIEHS), this text covers outcome and AC50 for 16 molecules.

SMILES strings stand for the structures. Calls of active or inactive are those of the source. The calls were made as follows: active = hit-call score of the fitted dose curve at least 0.9, where 1 is the maximum; inactive = score below 0.9.

Read-out in assay [1]: Interferon-gamma inducible Protein 10 (IP10), CXCL10 (gene 3627)
Put plainly: BSK_hDFCGF_IP10: BioMAP Diversity Plus: hDFCGF Assay for Interferon-gamma inducible Protein 10 (IP10) Biomarker Activity (AID 2283053). The following applies: primary human foreskin fibroblasts; actives raise or lower the signal. The gist of the method: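 ELISA read-out of IP-10 (CXCL10) from primary human skin fibroblasts, 24 h after compound addition. Gain or loss of signal versus DMSO baseline, bidirectional curve fitting.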

Read-out in assay [2]: Urokinase-type plasminogen activator receptor (uPAR), PLAUR (gene 5329)
Kind of assay: BSK_CASM3C_uPAR: BioMAP Diversity Plus: CASM3C Assay for Urokinase-type plasminogen activator receptor (uPAR) Biomarker Activity (AID 2283054).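 Also: cell-surface uPAR protein level quantified by ELISA.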 The note with it: primary human coronary artery smooth muscle cells; actives raise or lower the signal.

Read-out in assay [3]: Vascular cell adhesion molecule 1 (VCAM1), VCAM1 (gene 7412)
Kind of assay: BSK_CASM3C_VCAM1: BioMAP Diversity Plus: CASM3C Assay for Vascular cell adhesion molecule 1 (VCAM1) Biomarker Activity (AID 2283055).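 Also: VCAM-1 protein level quantified by ELISA on the cells.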 The following applies: primary human coronary artery smooth muscle cells; actives raise or lower the signal.

Read-out in assay [4]: Collagen III, COL3A1 (gene 1281)
Kind of assay: BSK_hDFCGF_CollagenIII: BioMAP Diversity Plus: hDFCGF Assay for Collagen III Biomarker Activity (AID 2283056). The note with it: primary human foreskin fibroblasts; actives raise or lower the signal. In a few lines: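 Response relative to DMSO, fitted in both directions, reflects ELISA-measured collagen III in human primary skin fibroblasts 24 h after compound addition.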

Read-out in assay [5]: Interleukin-8 (IL8), CXCL8 (gene 3576)
Kind of assay: BSK_hDFCGF_IL8: BioMAP Diversity Plus: hDFCGF Assay for Interleukin-8 (IL8) Biomarker Activity (AID 2283058). The note with it: primary human foreskin fibroblasts; actives raise or lower the signal. The gist of the method:
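Fibroblast monolayers (human foreskin, hDFCGF) received test chemical for 24 h before ELISA detection of IL-8; either increases or decreases relative to DMSO count as activity.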

The nature of assay [6]: BSK_hDFCGF_Proliferation: Cell Proliferation Assessment in the BioMAP Diversity Plus: hDFCGF Assay (AID 2283059).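 Also: curves fitted for both rise and fall of signal versus DMSO baseline.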 The note with it: primary human foreskin fibroblasts. The gist of the method: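 Steps: dose primary human dermal fibroblasts (foreskin); […] fix in 10% TCA; stain with 0.1% SRB; read 560 nm; fit gain or loss of signal against DMSO.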
Read-out in assay [7]: Macrophage colony-stimulating factor (MCSF), CSF1 (gene 1435)
Put plainly: BSK_hDFCGF_MCSF: BioMAP Diversity Plus: hDFCGF Assay for Macrophage colony-stimulating factor (MCSF) Biomarker Activity (AID 2283060). The following applies: primary human foreskin fibroblasts; actives raise or lower the signal. The gist of the method:
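fibroblasts (human foreskin, primary), 24 h post-dose; M-CSF by ELISA; bidirectional fit, DMSO = baseline.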

Assay [8] is described as follows: BSK_hDFCGF_SRB: Viability Assessment in the BioMAP Diversity Plus: hDFCGF Assay (AID 2283061).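 Also: cells exposed to compound for 24 h before the read.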 The note with it: primary human foreskin fibroblasts. In a few lines: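 SRB-based viability read on primary human skin fibroblasts at 24 h: TCA fixation, 0.1% dye, 560 nm. Gain or loss of signal is fitted against the DMSO negative control.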
Read-out in assay [9]: TIMP metallopeptidase inhibitor 1 (TIMP1), TIMP1 (gene 7076)
Put plainly: BSK_hDFCGF_TIMP1: BioMAP Diversity Plus: hDFCGF Assay for TIMP metallopeptidase inhibitor 1 (TIMP1) Biomarker Activity (AID 2283062). The following applies: primary human foreskin fibroblasts; actives raise or lower the signal. In a few lines: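 Bidirectional curve fitting against DMSO baseline yielded this endpoint, based on ELISA detection of TIMP-1 in primary human foreskin fibroblasts exposed to compound for 24 h.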

Read-out in assay [10]: Epidermal growth factor receptor (EGFR), EGFR (gene 1956)
Put plainly: BSK_hDFCGF_EGFR: BioMAP Diversity Plus: hDFCGF Assay for Epidermal growth factor receptor (EGFR) Biomarker Activity (AID 2283057). The following applies: primary human foreskin fibroblasts; actives raise or lower the signal. In a few lines: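 ELISA readout of EGFR on human dermal fibroblasts (primary foreskin cells), 24 h post-dosing; bidirectional curve fit vs DMSO baseline, gain or loss of signal scored.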

Consider `Cc1cc(Cl)ccc1N`, for which the outcome in [1], in assay [2], in assay [3], in [4], in [5] and in [7] was inactive. In addition, the outcome in assay [8] and in assay [9] was inactive. For the same molecule, in [6], the half-maximal activity concentration (AC50) is 5.13 µM (active).
With `OCCN(CCO)CCO`, the outcome in [1], in assay [2], in assay [3], in assay [4], in assay [10] and in [5] was inactive. Moreover, the result in assay [6], in [7], in [8] and in assay [9] was inactive.
As to `Cc1cc(C(C)(C)c2ccc(O)c(C)c2)ccc1O`, the outcome in assay [1], in assay [5] and in assay [9] was inactive. Also, the AC50 is 17.1 µM (active) in assay [2]; 13.9 µM (active) in [3]; 15.6 µM (active) in assay [4]; 13.9 µM (active) in assay [6]; 15.3 µM (active) in assay [7]; 16.1 µM (active) in assay [8].
For the molecule `C#CCOC(=O)/C=C(C)/C=C/CC(C)CCCC(C)C` (stereo not drawn), the result in [1], in [2], in [3], in [10], in assay [5] and in [6] was inactive. For the same molecule, the outcome in assay [8] and in assay [9] was inactive. Besides, the AC50 in [4] is 12.6 µM (active); in [7], 10 µM (active).
Regarding `Cc1cccc(OP(=O)(Oc2cccc(C)c2)Oc2cccc(C)c2)c1`, the outcome in assay [1], in [2], in assay [3], in assay [10], in assay [5] and in [6] was inactive. In addition, the result in assay [8] and in assay [9] was inactive. In addition, the AC50 in assay [7] was 4.78 µM (active).
Turning to `Clc1cccc(Cl)c1`, the result in assay [1], in [2], in [3], in assay [4], in assay [5] and in [6] was inactive. The result in assay [7], in assay [8] and in assay [9] was inactive.
For the molecule `CCOC(=O)C(SP(=S)(OC)OC)c1ccccc1` (stereo not drawn), the outcome in assay [1], in [2], in assay [5], in assay [8] and in assay [9] was inactive. Moreover, the AC50 is 20 µM (active) in assay [3], 10.2 µM (active) in [4], 26.4 µM (active) in assay [6] and 7.09 µM (active) in assay [7].
Turning to `O=C(O)COc1cc(Cl)c(Cl)cc1Cl`, the outcome in assay [1], in assay [2], in assay [3], in assay [4], in assay [5] and in assay [6] was inactive. The result in assay [7], in [8] and in assay [9] was inactive.
In the case of `Nc1c(Oc2ccccc2)cc(O)c2c1C(=O)c1ccccc1C2=O`, the AC50 in [1] was 17 µM (active); in assay [7], 10 µM (active). Further, the result in assay [2], in assay [3], in [4], in assay [5], in assay [6] and in [8] was inactive. Moreover, the outcome in assay [9] was inactive.
On to `CC(C)N(C(=O)CCl)c1ccccc1`, for which the AC50 in assay [1] is 3.13 µM (active); in [2], 11 µM (active); in [3], 4.39 µM (active); in assay [4], 1.69 µM (active); in [5], 13.3 µM (active); in assay [6], 2.45 µM (active). Also, the AC50 in assay [7] is 6.59 µM (active); in assay [8], 3.03 µM (active); in [9], 2.98 µM (active). Moreover, in assay [10], the outcome was inactive.
With `Cc1ccc2nc3sc(=O)sc3nc2c1`, the result in assay [1], in assay [3], in assay [10], in assay [5], in assay [7] and in assay [8] was inactive. Also, the result in [9] was inactive. Further, the AC50 was 2.14 µM (active) in assay [2] and 5 µM (active) in assay [6].
In the case of `Oc1c(Cl)cc(Cl)cc1Cl`, the result in assay [1], in assay [2], in [3], in assay [4], in assay [5] and in [6] was inactive. In addition, the result in assay [7], in [8] and in assay [9] was inactive.
For the molecule `CCOP(=O)(OCC)SCCSCC`, the outcome in [1], in [2], in [3], in assay [10], in assay [5] and in [6] was inactive. Further, the result in assay [7], in assay [8] and in assay [9] was inactive.
With `COCC(=O)N(c1c(C)cccc1C)[C@H](C)C(=O)OC`, the result in [1], in [2], in [3], in assay [4], in assay [5] and in assay [6] was inactive. In addition, the outcome in assay [7], in assay [8] and in assay [9] was inactive.
Regarding `O=S(=O)(C(Cl)(Cl)Cl)C(Cl)(Cl)Cl`, the AC50 in assay [1] was 2.92 µM (active); in assay [2], 3.04 µM (active); in assay [3], 1.41 µM (active); in assay [4] it was 2.27 µM (active); in [5] it was 3.56 µM (active); in assay [6], 0.0831 µM (active). The AC50 in assay [7] is 2.3 µM (active); in assay [8], 1.52 µM (active); in [9] it was 1.72 µM (active).
Regarding `O=C(O)C1(c2ccc3c(c2)OC[C@H](Cc2ccc(-c4ccccc4)cc2)[C@H]3O)CCCC1`, the AC50 was 7.31 µM (active) in assay [1]; 28 µM (active) in assay [2]; 20 µM (active) in assay [3]; 4.51 µM (active) in [4]; 5.5 µM (active) in assay [10]; 14.7 µM (active) in assay [5]. The AC50 in assay [6] was 6.62 µM (active); in assay [7] it was 8.18 µM (active); in assay [8], 7.76 µM (active); in assay [9] it was 11.7 µM (active).

As usually defined, the AC50 is the midpoint of the concentration-response curve, whichever way the signal moves.
